Active and inactive are the calls of the source. Rule for the calls: active = hit-call score of the fitted dose curve at least 0.9, where 1 is the maximum; inactive = score below 0.9.
Legend:
[1] = BSK_hDFCGF_Proliferation: Cell Proliferation Assessment in the BioMAP Diversity Plus: hDFCGF Assay (AID 2283059); conditions: primary human foreskin fibroblasts;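 note: curves fitted for both rise and fall of signal versus DMSO baseline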
In short: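 Steps: dose primary human dermal fibroblasts (foreskin); […] fix in 10% TCA; stain with 0.1% SRB; read 560 nm; fit gain or loss of signal against DMSO.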

[2] = read-out: Macrophage colony-stimulating factor (MCSF), CSF1 (gene 1435); assay: BSK_hDFCGF_MCSF: BioMAP Diversity Plus: hDFCGF Assay for Macrophage colony-stimulating factor (MCSF) Biomarker Activity (AID 2283060); conditions: primary human foreskin fibroblasts; actives raise or lower the signal
In short: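 fibroblasts (human foreskin, primary), 24 h post-dose; M-CSF by ELISA; bidirectional fit, DMSO = baseline.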

[3] = BSK_hDFCGF_SRB: Viability Assessment in the BioMAP Diversity Plus: hDFCGF Assay (AID 2283061); conditions: primary human foreskin fibroblasts;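 note: cells exposed to compound for 24 h before the read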
In short: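 SRB-based viability read on primary human skin fibroblasts at 24 h: TCA fixation, 0.1% dye, 560 nm. Gain or loss of signal is fitted against the DMSO negative control.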

[4] = read-out: TIMP metallopeptidase inhibitor 1 (TIMP1), TIMP1 (gene 7076); assay: BSK_hDFCGF_TIMP1: BioMAP Diversity Plus: hDFCGF Assay for TIMP metallopeptidase inhibitor 1 (TIMP1) Biomarker Activity (AID 2283062); conditions: primary human foreskin fibroblasts; actives raise or lower the signal
In short: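 Bidirectional curve fitting against DMSO baseline yielded this endpoint, based on ELISA detection of TIMP-1 in primary human foreskin fibroblasts exposed to compound for 24 h.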

[5] = read-out: Monokine induced gamma interferon (MIG), CXCL9 (gene 4283); assay: BSK_hDFCGF_MIG: BioMAP Diversity Plus: hDFCGF Assay for Monokine induced gamma interferon (MIG) Biomarker Activity (AID 2283063); conditions: primary human foreskin fibroblasts; actives raise or lower the signal
In short: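 Endpoint derived by bidirectional fitting relative to DMSO; MIG quantified via ELISA in primary human foreskin fibroblasts harvested 24 h after dosing.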

[6] = read-out: Matrix Metallopeptidase 1 (MMP1), MMP1 (gene 4312); assay: BSK_hDFCGF_MMP1: BioMAP Diversity Plus: hDFCGF Assay for Matrix Metallopeptidase 1 (MMP1) Biomarker Activity (AID 2283064); conditions: primary human foreskin fibroblasts; actives raise or lower the signal
In short: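 Primary human foreskin fibroblasts in the hDFCGF system were dosed with test chemical, and MMP1 was measured by ELISA 24 h later. Values come from bidirectional curve fitting against the DMSO baseline.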

[7] = read-out: Vascular cell adhesion molecule 1 (VCAM1), VCAM1 (gene 7412); assay: BSK_hDFCGF_VCAM1: BioMAP Diversity Plus: hDFCGF Assay for Vascular cell adhesion molecule 1 (VCAM1) Biomarker Activity (AID 2283065); conditions: primary human foreskin fibroblasts; actives raise or lower the signal;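 for AC50: VCAM-1 protein level quantified by ELISA after 24 h chemical exposure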
In short: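 Measured after 24 h chemical treatment of primary human skin fibroblasts, VCAM-1 was detected by ELISA and concentration-response analysed in both directions versus DMSO vehicle.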

[8] = read-out: Plasminogen activator inhibitor-1 (PAI1), SERPINE1 (gene 5054); assay: BSK_hDFCGF_PAI1: BioMAP Diversity Plus: hDFCGF Assay for Plasminogen activator inhibitor-1 (PAI1) Biomarker Activity (AID 2283066); conditions: primary human foreskin fibroblasts; actives raise or lower the signal
In short: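 Primary dermal fibroblasts (human foreskin), hDFCGF system; compound 24 h; PAI-1 by ELISA; bidirectional fit vs DMSO control.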

[9] = read-out: Intercellular Adhesion Molecule 1 (ICAM1), ICAM1 (gene 3383); assay: BSK_KF3CT_ICAM1: BioMAP Diversity Plus: KF3CT Assay for Intercellular Adhesion Molecule 1 (ICAM1) Biomarker Activity (AID 2283067); conditions: primary human keratinocytes with fibroblasts; actives raise or lower the signal
In short: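 Bidirectional curve fitting against a DMSO baseline was applied to ICAM-1 ELISA signal from primary human skin co-cultures harvested 24 h after treatment, with SRB staining of parallel wells for overt cytotoxicity.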

CC(C)C1(C)N=C(c2ncccc2C(=O)O)NC1=O (centres undefined)
outcome [1]: inactive | outcome [2]: inactive | outcome [3]: inactive | outcome [4]: inactive | outcome [5]: inactive | outcome [6]: inactive | outcome [7]: inactive | outcome [8]: inactive | outcome [9]: inactive

Cc1cc(C)nc(Nc2ccccc2)n1
outcome [1]: inactive | outcome [2]: inactive | outcome [3]: inactive | outcome [4]: inactive | outcome [5]: inactive | outcome [6]: inactive | outcome [7]: inactive | outcome [8]: inactive | outcome [9]: inactive

Clc1nc(Cl)nc(Nc2ccccc2Cl)n1
AC50 [3]: 31.7 µM (active) | outcome [4]: inactive | AC50 [5]: 29.1 µM (active) | outcome [6]: inactive | AC50 [7]: 36.1 µM (active) | AC50 [8]: 27.2 µM (active) | outcome [9]: inactive

CCCCC(C#N)(Cn1cncn1)c1ccc(Cl)cc1 (centres undefined)
outcome [2]: inactive | outcome [3]: inactive | outcome [4]: inactive | outcome [5]: inactive | outcome [6]: inactive | outcome [7]: inactive | AC50 [8]: 7.4 µM (active) | outcome [9]: inactive

COc1cc(OC)nc(NC(=O)NS(=O)(=O)c2ncccc2OCC(F)(F)F)n1
outcome [2]: inactive | outcome [3]: inactive | outcome [4]: inactive | outcome [5]: inactive | outcome [6]: inactive | outcome [7]: inactive | outcome [8]: inactive | outcome [9]: inactive

OC(c1ccc(Cl)cc1)(c1ccc(Cl)cc1)C(Cl)(Cl)Cl
AC50 [2]: 8.17 µM (active) | AC50 [3]: 10.5 µM (active) | AC50 [4]: 11.4 µM (active) | AC50 [5]: 10.1 µM (active) | AC50 [6]: 11 µM (active) | AC50 [7]: 8.87 µM (active) | AC50 [8]: 11 µM (active) | AC50 [9]: 11.6 µM (active)

CCNP(=S)(OC)O/C(C)=C/C(=O)OC(C)C (centres undefined)
outcome [2]: inactive | outcome [3]: inactive | outcome [4]: inactive | outcome [5]: inactive | outcome [6]: inactive | outcome [7]: inactive | outcome [8]: inactive | outcome [9]: inactive

Cn1c(-c2ccccc2)cc(-c2ccccc2)[n+]1C
AC50 [1]: 5.37 µM (active) | AC50 [2]: 5.47 µM (active) | outcome [3]: inactive | AC50 [4]: 20 µM (active) | outcome [5]: inactive | outcome [6]: inactive | outcome [7]: inactive | outcome [8]: inactive | outcome [9]: inactive

CCC(C)n1c(=O)[nH]c(C)c(Br)c1=O (centres undefined)
outcome [2]: inactive | outcome [3]: inactive | outcome [4]: inactive | outcome [5]: inactive | outcome [6]: inactive | outcome [7]: inactive | outcome [8]: inactive | outcome [9]: inactive

COP(=S)(OC)SCn1nnc2ccccc2c1=O
outcome [2]: inactive | outcome [3]: inactive | outcome [4]: inactive | outcome [5]: inactive | outcome [6]: inactive | outcome [7]: inactive | outcome [8]: inactive | outcome [9]: inactive

COc1ccc(-c2ccccc2)cc1NNC(=O)OC(C)C
outcome [2]: inactive | outcome [3]: inactive | outcome [4]: inactive | outcome [5]: inactive | outcome [6]: inactive | outcome [7]: inactive | outcome [8]: inactive | outcome [9]: inactive

CCOc1cc(C(C)(C)C)ccc1C1COC(c2c(F)cccc2F)=N1 (centres undefined)
AC50 [1]: 6.95 µM (active) | AC50 [2]: 14.5 µM (active) | AC50 [3]: 19.7 µM (active) | AC50 [4]: 13.8 µM (active) | AC50 [5]: 29.4 µM (active) | AC50 [6]: 14.3 µM (active) | AC50 [7]: 15.3 µM (active) | AC50 [8]: 12.3 µM (active) | AC50 [9]: 31.3 µM (active)

N#Cc1c(Cl)cccc1Cl
outcome [2]: inactive | outcome [3]: inactive | outcome [4]: inactive | outcome [5]: inactive | outcome [6]: inactive | outcome [7]: inactive | outcome [8]: inactive | outcome [9]: inactive

Nc1cnn(-c2ccccc2)c(=O)c1Cl
outcome [2]: inactive | outcome [3]: inactive | outcome [4]: inactive | outcome [5]: inactive | outcome [6]: inactive | outcome [7]: inactive | outcome [8]: inactive | outcome [9]: inactive

CCCC(=NOCC)C1=C(O)CC(CC(C)SCC)CC1=O (centres undefined)
outcome [2]: inactive | outcome [3]: inactive | outcome [4]: inactive | outcome [5]: inactive | outcome [6]: inactive | outcome [7]: inactive | outcome [8]: inactive | outcome [9]: inactive

COC(=O)NC(=S)Nc1ccccc1NC(=S)NC(=O)OC
outcome [2]: inactive | outcome [3]: inactive | outcome [4]: inactive | outcome [5]: inactive | AC50 [6]: 3.97 µM (active) | outcome [7]: inactive | outcome [8]: inactive | outcome [9]: inactive

O=c1n(Cl)c(=O)n(Cl)c(=O)n1Cl
outcome [1]: inactive | outcome [2]: inactive | outcome [3]: inactive | outcome [4]: inactive | outcome [5]: inactive | outcome [6]: inactive | outcome [7]: inactive | outcome [8]: inactive | outcome [9]: inactive

CC(C)(C)C(=O)C(Oc1ccc(Cl)cc1)n1cncn1 (centres undefined)
outcome [2]: inactive | outcome [3]: inactive | outcome [4]: inactive | outcome [5]: inactive | outcome [6]: inactive | outcome [7]: inactive | outcome [8]: inactive | outcome [9]: inactive

CC(C)=CC1C(C(=O)OCc2coc(Cc3ccccc3)c2)C1(C)C (centres undefined)
AC50 [2]: 11.1 µM (active) | outcome [3]: inactive | outcome [4]: inactive | outcome [5]: inactive | outcome [6]: inactive | outcome [7]: inactive | outcome [8]: inactive | outcome [9]: inactive

COCC(=O)N(c1c(C)cccc1C)C(C)C(=O)OC (centres undefined)
outcome [2]: inactive | outcome [3]: inactive | outcome [4]: inactive | outcome [5]: inactive | outcome [6]: inactive | outcome [7]: inactive | outcome [8]: inactive | outcome [9]: inactive
